# High-throughput results from PubChem BioAssay.
# Only a selection was taken, and hits are over-represented in it overall.
# nsP2pro primary: Primary qHTS for inhibitors of NSP2Pro chikungunya virus (CHIKV). FRET peptide cleavage, nsP2pro, fluorescence 1 h. Potency, µM (doses to about 24.9 µM), for inactives: top-dose activity change, negative = inhibition, usual class: inhibitors. hit rate 1.1% among 31,000. AID 1964107, 2024. Polyprotein P1234 (Chikungunya virus (strain S27-African prototype)), Q8JUX6; note: nearly all actives have a fitted effect of over 60% in size
#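 Recombinant nsP2pro (150 nM) was preincubated with compound 15 min at room temperature in 10 mM Tris-HCl pH 8.0, 0.01% Tween 20. Peptide 2 FRET substrate (2.5 uM) was then added and fluorescence read after 1 h. Seven-point series, up to 25 uM.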
# nsP2 cell sec: Secondary cell base assay for inhibitors of NSP2Pro Chikungunya virus (CHIKV) | shares compounds with nsP2pro primary | cell-based CHIKV nsP2 protease reporter assay | Potency, µM (titrated, usually from 51.1 µM), inactives show at the top dose activity change, negative = inhibition, usual class: inhibitors | hit rate 10% among 450; note: nearly all actives have a fitted effect of over 70% in size
# NSP2 full ctr: Selectivity profile for inhibitors of NSP2Pro chikungunya virus (CHIKV): Full length NSP2 enzyme counterscreen (CHIKV-NSP2). shares compounds with nsP2pro primary. Full-length CHIKV NSP2 protease enzymatic counterscreen. Potency, µM (doses to about 50.7 µM), for the others: top-dose activity change, negative = inhibition, usual class: inhibitors. hit rate 39% among 410; note: nearly all actives have a fitted effect of over 65% in size
# Furin counterscr: Selectivity profile for inhibitors of NSP2Pro chikungunya virus (CHIKV): Human furin counterscreen | shares compounds with nsP2pro primary | Recombinant human furin enzymatic counterscreen, fluorogenic substrate | Potency, µM (titrated, usually from 50.6 µM), without a hit: at the highest dose activity change, negative = inhibition, hits mostly inhibitors | hit rate 6% among 410 | AID 1964102, 2024
# NS23 peptide cs: Selectivity profile for inhibitors of NSP2Pro chikungunya virus (CHIKV): Endogenous NS2/3 peptide Counterscreen; shares compounds with nsP2pro primary; Purified CHIKV nsP2 protease, endogenous NS2/3 peptide cleavage; Potency, µM (series often up to 51 µM), for inactives: top-dose activity change, negative = inhibition, usual class: inhibitors; hit rate 34% among 410; AID 1964103, 2024; note: nearly all actives have a fitted effect of over 55% in size
# Papain cs: Selectivity profile for inhibitors of NSP2Pro chikungunya virus (CHIKV): Papain Counterscreen; Potency, µM (highest dose often 51 µM), without a hit: at the highest dose activity change, negative = inhibition, most hits filed as inhibitors; hit rate 5% among 410; purified papain protease activity, enzymatic inhibition; shares compounds with nsP2pro primary
# Target sequence (P00784 whole entry, looked up): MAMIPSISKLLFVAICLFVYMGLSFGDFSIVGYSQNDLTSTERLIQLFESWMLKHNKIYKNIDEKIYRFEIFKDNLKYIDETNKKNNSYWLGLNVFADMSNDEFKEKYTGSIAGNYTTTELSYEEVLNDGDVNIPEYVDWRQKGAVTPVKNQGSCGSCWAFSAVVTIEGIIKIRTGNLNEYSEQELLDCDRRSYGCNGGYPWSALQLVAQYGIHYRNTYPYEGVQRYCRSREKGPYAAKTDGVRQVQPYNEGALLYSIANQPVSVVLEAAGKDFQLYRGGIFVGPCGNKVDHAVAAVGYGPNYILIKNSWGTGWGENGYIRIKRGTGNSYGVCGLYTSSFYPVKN
# nsP2pro conf qHTS: Confirmatory qHTS for inhibitors of NSP2Pro chikungunya virus (CHIKV); hit rate 43% among 410; CHIKV nsP2 protease enzymatic activity, qHTS; shares compounds with nsP2pro primary; Potency, µM (top dose mostly 25.5 µM), for inactives: at the top dose activity change, negative = inhibition, most hits filed as inhibitors; note: nearly all actives have a fitted effect of over 75% in size
# HCV NS3 counter: Selectivity profile for inhibitors of NSP2Pro chikungunya virus (CHIKV): NS34A-HCV Counterscreen; shares compounds with nsP2pro primary; HCV NS3/4A protease biochemical counterscreen; Potency, µM (titrated, usually from 50.9 µM), usual class: inhibitors; hit rate 20% among 410; AID 1964106, 2024; note: nearly all actives have a fitted effect of over 55% in size
# * marks the source's active call; other numbers are inactive results; i = inactive; ? = inconclusive; [ ] = dose if it differs, or a comment. Calls come from the whole dose curve. % is set by controls: 0 for no effect and ±100 for the full control effect; potency is the fitted concentration of half-maximal effect.
SMILES,nsP2pro primary,others
Cc1ccc(CNc2ncnc3ccc(-c4sc(C)nc4C)cc23)o1,-3.6%,
CCCCS(=O)(=O)c1oc(-c2cccs2)nc1S(=O)(=O)c1ccc(F)cc1,?,nsP2 cell sec=3.66µM*;NSP2 full ctr=5.8µM*;Furin counterscr=2.9%;NS23 peptide cs=8.19µM*;Papain cs=-9.0%;nsP2pro conf qHTS=5.04µM*;HCV NS3 counter=i
Cc1cnc(C(=O)N2CC(Cn3c(C)cnc3-c3ccncc3)C2)cn1,6.9%,
COc1ccccc1CC(=O)N1CCC2(CC1)N=C(c1ccc(C)cc1)NO2,-3.2%,
C[C@H](NC(=O)[C@H](Cc1ccccc1)NC(=O)OCc1ccccc1)C(=O)CF,?,nsP2 cell sec=-5.9%;NSP2 full ctr=?;Furin counterscr=0.9%;NS23 peptide cs=-9.6%;Papain cs=0.0461µM*;nsP2pro conf qHTS=?;HCV NS3 counter=i
Cc1cc(C)nc(NC(=S)N2CCN(c3ccc4nccn4c3)CC2)c1,-15.9%,
Cc1cn2nc(-c3cc(=O)n4cc(N5CCNC6(CC6)C5)ccc4n3)cc(C)c2n1,12.6%,
CN(C)CCc1c[nH]c2ccc(C[C@H]3COC(=O)N3)cc12,?,nsP2 cell sec=0.6%;NSP2 full ctr=56.4%;Furin counterscr=-0.5%;NS23 peptide cs=-10.4%;Papain cs=-0.9%;nsP2pro conf qHTS=?;HCV NS3 counter=i
CC(C)CCNC(=O)C1CCCN(C2CCN(CCc3ccccc3)CC2)C1 (stereo unspecified),3.8%,
COc1ccc(F)cc1-c1nc2ccc(-c3ccc(OC)c(OC)c3OC)cc2o1,0.3%,
COc1ccc(NC(=O)c2cc(-c3ccc(C)c(C)c3)nc3ccccc23)cc1,-1.4%,
CCCSS/C(CCO)=C(\C)N(C=O)Cc1cnc(C)nc1N,8.81µM*,nsP2 cell sec=-20.6%;NSP2 full ctr=16.3µM*;Furin counterscr=-0.6%;NS23 peptide cs=?;Papain cs=-5.8%;nsP2pro conf qHTS=7.98µM*;HCV NS3 counter=i
CN1CCN(c2nc3c(c(=O)[nH]2)CCN(Cc2cccnc2)CC3)CC1,i,
CCOC(=O)c1ccc(N2C(=O)c3n[nH]c(-c4ccco4)c3C2c2cccc(F)c2)cc1 (stereo unspecified),17.6%,
Cc1ccc(-c2cc3n(n2)CCCN(C(=O)CCc2cc(Cl)no2)C3)o1,8.91µM*,nsP2 cell sec=15.1%;NSP2 full ctr=-16.7%;Furin counterscr=1.0%;NS23 peptide cs=?;Papain cs=-4.5%;nsP2pro conf qHTS=?;HCV NS3 counter=i
CN1CCC[C@@H]1Cc1c[nH]c2ccc(CCS(=O)(=O)c3ccccc3)cc12,-9.6%,
O=c1oc2c3c(ccc2c2ccccc12)OCN(Cc1ccccc1Cl)C3,1.12µM*,nsP2 cell sec=114.6%;NSP2 full ctr=-1.4%;Furin counterscr=-11.1%;NS23 peptide cs=11.6µM*;Papain cs=-3.8%;nsP2pro conf qHTS=4µM*;HCV NS3 counter=i
CC(=O)NCCc1c[nH]c2ccccc12,4.1%[39.2 µM],
O=S(=O)(O)c1ccccc1,-0.8%,
Cc1ccc(NC(=O)CN2C(=O)N/C(=C\c3cccn3-c3ccc(C(=O)NC#N)cc3)C2=O)cc1,i,
O=C(O)CC(O)C(=O)O (stereo unspecified),-17.9%,
O=S(=O)(Nc1cnc2ccccc2c1)c1ccc(NCc2cccc(Cl)c2O)cc1,-3.6%,
CCC(C)C(NC(=O)C(Cc1ccc(O)cc1)NC(=O)C(NC(=O)C(CCCN=C(N)N)NC(=O)C(N)CC(=O)O)C(C)C)C(=O)NC(Cc1cnc[nH]1)C(=O)N1CCCC1C(=O)NC(Cc1ccccc1)C(=O)O (stereo unspecified),10.4%,
Clc1ccc(-c2csc(NN=C3CCCC3)n2)cc1,27.5%,
Cc1ccc(-c2cc(C(=O)NCc3ccc(S(C)(=O)=O)cc3)c3ccccc3n2)cc1C,-5.6%,
SMILES,nsP2pro primary,others
COC(=O)N(C)Cc1cccc(N2CCN(C(=O)OC(C)(C)C)CC2)c1F,1.7%,
COc1ccc(NC(=O)c2c(NC(=O)c3ccncc3)sc3c2CCC(C(C)(C)C)C3)cc1 (stereo unspecified),-18.3%,
Nc1cccc(-c2ccc(NC(=O)c3cccs3)cn2)c1,-13.9%,
O=C1c2c(O)cccc2Cc2cccc(O)c21,25.7%,
CCN1C(=O)N(c2c(F)c(OC)cc(OC)c2F)Cc2cnc3[nH]c(CN4CCOCC4)cc3c21,-8.5%,
CCSc1ncc(Cl)c(C(=O)N(Cc2ccccc2)Cc2ccco2)n1,-16.6%,
Cc1cc(Nc2c(Nc3nnc(-c4ccncc4)s3)c(=O)c2=O)ccc1Cl,i,
C#CC(=O)N(c1ccc(OC)cc1OC)C(C(=O)NCC(=O)OCC)c1cccs1 (stereo unspecified),0.624µM*,nsP2 cell sec=-17.4%;NSP2 full ctr=1.3µM*;Furin counterscr=-5.2%;NS23 peptide cs=2.91µM*;Papain cs=-8.4%;nsP2pro conf qHTS=0.798µM*;HCV NS3 counter=i
CCOc1ccc(CCNC(=O)c2cccc(C(=O)c3ccccc3)c2)cc1OCC,-15.6%,
Cc1cc(NS(=O)(=O)c2ccc(N(C)C(=O)Cc3ccc(Cl)c(Cl)c3)cc2)no1,-6.8%,
COC[C@H]1OC(=O)c2coc3c2[C@@]1(C)C1=C(C3=O)C2CCC(=O)[C@@]2(C)C[C@H]1OC(C)=O (stereo partly specified),9.88µM*,nsP2 cell sec=-0.9%;NSP2 full ctr=-11.0%;Furin counterscr=-5.5%;NS23 peptide cs=-17.1%;Papain cs=-6.8%;nsP2pro conf qHTS=-25.0%;HCV NS3 counter=i
CC(NC(=O)[C@H](Cc1ccccc1)NC(=O)OCc1ccccc1)C(=O)CF (stereo partly specified),-28.0%,
O=C(/C=C/c1ccc(O)c(O)c1)O[C@H]1[C@H](O)C[C@](O)(C(=O)O)C[C@H]1OC(=O)/C=C/c1ccc(O)c(O)c1,7.4%,
C=C1C(=O)OC2C1C(O)CC1(C)C(O)CCC(C=O)C21 (stereo unspecified),?,nsP2 cell sec=-5.9%;NSP2 full ctr=-11.1%;Furin counterscr=-2.2%;NS23 peptide cs=-18.0%;Papain cs=-10.8%;nsP2pro conf qHTS=-24.0%;HCV NS3 counter=i
C=C1C(=O)O[C@@H]2[C@H]1[C@H](O)C[C@]1(C)[C@@H](O)CC=C(C)[C@@H]21,?,nsP2 cell sec=?;NSP2 full ctr=-6.9%;Furin counterscr=2.0%;NS23 peptide cs=-11.0%;Papain cs=-11.1%;nsP2pro conf qHTS=-17.2%;HCV NS3 counter=i
CCc1nnc([C@@H]2CC(F)(F)CN2Cc2cccn2C)o1,-16.4%,
O=[S+]1([O-])N(c2ccccc2)C[C@@H](O)[C@]12CCN(Cc1ccc(OC(F)F)cc1)C2,-11.1%,
